From PubChem BioAssay AID2061310 (National Center for Advancing Translational Sciences (NCATS), 2025)
Inconclusive results are not listed. A call without a number means that no potency is given here. Active and inactive are the calls of the source. Calls come from the whole dose curve; as a rule, active = well fitted curve in the direction sought with a large enough effect; inconclusive = small, poorly fitted or top-dose-only effect, or another doubt; inactive = no such curve, though single readings can be large or run the other way.

Molecular target: Retinal dehydrogenase 2 (Homo sapiens) (UniProt O94788)
Test: qHTS for Inhibitors of the Aldehyde Dehydrogenase Family (ALDH1A2) Validation screens
Details: fluorescence read-out; Potency: ALDH1A2 inhibition qHTS validation; series mostly up to 49.8 µM

SMILES | Potency
CCOc1ccc(-c2cc(C(=O)N3CCN(c4ccccn4)CC3)c3ccccc3n2)cc1 | inactive
CCOC(=O)CSc1nc2c(sc3ccccc32)c(=O)n1CCCN1CCCC1 | inactive
O=C(OC1C[C@@H]2CC3C[C@H](C1)N2CC3=O)c1c[nH]c2ccccc12 (some centres undefined) | inactive
CCOC(=O)CNS(=O)(=O)c1cc(-c2nnc(Nc3cccc(O)c3)c3ccccc23)ccc1C | inactive
Cc1ccc(C(=O)Nc2cccc(C(=O)O)c2)cc1 | inactive
CCCN(CCC)C(=O)Cn1c(=O)n(-c2ccc(C)cc2)c(=O)c2ccc(C(=O)NCc3ccccc3Cl)cc21 | inactive
CC(C)N(CCC(=O)c1ccc2ccccc2c1)Cc1ccccc1 | 5.62 µM (active)
CC(C)(C)c1ccc(S(=O)(=O)/C=C/C#N)cc1 | 2.82 µM (active)
N/C(=N\OC(=O)c1ccccc1)c1ccccn1 | inactive
